A selection: hits, their analogues and other compounds. The true share with any hit is near 2.2%.
Cardio protect: myocardial damage modulation in H9c2 cells; H9c2 cardiomyocytes, H2O2 injury protection, ATPLite, 2 h; protection from H2O2 cell death, % at 20 µM; hit rate 0.63% among 360,000; AID 588492;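 active means compounds giving at least 50% protection of heart cells from peroxide-induced death in the single-dose screen, raw or plate-pattern-corrected value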;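 further: 0% = DMSO wells with peroxide and 100% = DMSO wells without peroxide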
FAS-TE inh: inhibitors of human fatty acid synthase thioesterase domain. P49327. recombinant FAS-TE, OMFH fluorogenic substrate, fluorescence endpoint. inhibition, % at 15 µM. hit rate 0.67% among 360,000;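 active means compounds whose normalised, plate-corrected inhibition of enzyme fluorescence in the single-dose primary screen is 50% or more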;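 further: 0% = DMSO with enzyme and 100% = substrate without enzyme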
PLCg1 inh: blocks human PLC-gamma1 enzyme activity. purified PLC-gamma1, fluorogenic substrate, fluorescence. hit rate 0.84% among 370,000. P19174. AID 720700. inhibition, % at 12.2 µM
PLCb3 inh: PLC-beta3 (human) inhibition, primary screen; hit rate 0.18% among 370,000; Purified PLC-beta3, fluorogenic substrate, fluorescence; Q01970; inhibition, % at 12.2 µM; in the data active means inhibition above about 11%;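 further: 0% = median of compound wells on plate and 100% = full blocker control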
PLCgamma1 ctr: PLC-gamma1 inhibition, counter-screen for PLC-beta3 hits; shares compounds with PLCg1 inh; purified PLC-gamma1, fluorogenic substrate, fluorescence; inhibition, % at 12.3 µM; hit rate 3.1% among 3,300; AID 743258
PLCb3 confirm: confirmation of human PLC-beta3 inhibitors | hit rate 1% among 3,300 | shares compounds with PLCg1 inh | purified PLC-beta3, fluorogenic substrate fluorescence | inhibition, % at 12.3 µM; in the data active means inhibition above about 11%
* marks the source's active call; other numbers are inactive results; . = no result shown. Unless noted, no stated cut-off is given here; in the data, active means inhibition above about 9.5%; inactive means the rest.

SMILES	Cardio protect	FAS-TE inh	PLCg1 inh	PLCb3 inh	PLCgamma1 ctr	PLCb3 confirm
COc1ccc(-n2c(SCC(=O)Nc3ccc(S(=O)(=O)Nc4nccs4)cc3)nnc2-c2cccs2)cc1	.	.	-11	-17	.	.
O=C(NCC1COc2ccccc2O1)c1ccc(NC(=O)C(Cl)Cl)cc1 (stereo unspecified)	.	.	0	2	.	.
CCCn1c(CCNc2nc(-c3ccc(Cl)c([N+](=O)[O-])c3)cs2)nc2cc(Cl)c(Cl)cc21	-8	21	3	3	.	.
Cc1csc(NC(=O)CSC2=NS(=O)(=O)c3ccccc3N2)n1	1	-6	1	-4	.	.
CCOC(=O)C1=C(C(=O)OCC)C2N(Cc3ccc(C#N)cc3)c3ccccc3[C@@]23C[C@@H](C(=O)OC)N(S(=O)(=O)c2ccc(C)cc2)C3=N1 (stereo partly specified)	.	.	-3	1	.	.
Cc1ccc(C(=O)Nc2nc(-c3ccccn3)cs2)o1	47	-6	-11	-22	.	.
CC(C)(Oc1ccc(Cl)cc1)C(=O)OCC(=O)Nc1ncc(Cl)cc1Cl	2	15	8	12*	-1	1
COc1ccc2sc(C)nc2c1NC(C)=O	4	-3	12*	5	-1	4
CC(=O)C1=C(C)NC(=S)NC1c1ccccc1 (stereo unspecified)	.	.	2	2	.	.
C[C@]1(O)CC(=O)C=C[C@H]1Nc1ccccc1	34	-8	17*	1	-4	-1
CCOC(=O)NC(Nc1nnc(SCC)s1)(C(F)(F)F)C(F)(F)F	6	-4	11*	6	-7	-5
O=C(CN1CCN(C(=O)c2ccco2)CC1)Nc1ccc(Br)cc1	2	-2	-4	-8	.	.
COc1ccc(/C=N/NC(=O)c2ccc3c(c2)OCCO3)cc1[N+](=O)[O-]	0	-2	11*	-3	-10	-3
COc1ccc(C[N+]2=C(N)N[C@@]3(C=C(C)Cn4c(=O)n(-c5ccccc5)c(=O)n43)C2)c(OC)c1	.	.	-1	-3	.	.
Cc1ccccc1NC(=S)c1nc2ccccc2[nH]1	-4	0	10*	3	0	1
O=C(NCc1n[nH]c(=S)n1-c1cccc(C(F)(F)F)c1)c1ccc(S(=O)(=O)N2CCCC2)cc1	5	-2	1	2	.	.
CCNC(=O)COC(=O)C1CCN(S(=O)(=O)c2ccc3c(c2)OCCO3)CC1	4	-7	10*	-4	-4	-1
COC(=O)C1=C(C)N(Cc2cccc(C(F)(F)F)c2)C(=NCc2ccc(C(F)(F)F)cc2)NC1c1cccc(C(F)(F)F)c1 (stereo unspecified)	.	.	3	7	.	.
CCN(CC)c1ccc(NC(=O)CN2C(=O)CSc3ncccc32)c(C)c1	-9	-4	-1	-1	.	.
C=Cc1ccc(C(=O)N(Cc2ccc(F)cc2)C(C(=O)N(C)C2CCCC2)c2ccc(OC)c(OC)c2)cc1 (stereo unspecified)	.	.	1	1	.	.
CCc1c(Cc2cccc(F)c2)ncn1CCc1ccccc1OC	.	.	1	4	.	.
CCCCSc1nc2c(c(C(F)(F)F)c1C#N)CCC2	-14	36	1	3	.	.
O=C(Nc1ccccc1Cl)c1cc(C2CCCN(C(=O)CCc3ccccc3)C2)on1 (stereo unspecified)	-5	10	9.8*	3	-1	0
C[C@H]1[C@@H](OC(=O)NC2CCCCC2)CC[C@@]23CCCN2C(=O)CCC[C@@H]13	.	.	1	0	.	.
O=C(COc1ccccc1)N=C1SC2CS(=O)(=O)CC2N1c1ccc(F)cc1F (stereo unspecified)	-1	3	10*	-2	1	-5
SMILES	Cardio protect	FAS-TE inh	PLCg1 inh	PLCb3 inh	PLCgamma1 ctr	PLCb3 confirm
CCN(CC)C(=O)C1CCCN(Cc2ccc(N(C)C)cc2)C1 (stereo unspecified)	4	-9	10*	-2	-2	0
CCCCn1c(=O)n(CC(=O)Nc2ccc(OC)c(Cl)c2)c(=O)c2c1nc(CO)n2CCC	6	7	9.7*	6	13*	7
COc1cccc(C(=O)N/N=C(/c2ccccc2)c2ccccn2)c1	17	-3	-1	2	.	.
CCCCNc1ncnc2c1cnn2-c1ccc(C)cc1C	5	2	11*	10	-5	0
O=C(Oc1cccc(N2C(=O)CCC2=O)c1)C1CC(=O)N(c2ccc(Br)cc2)C1 (stereo unspecified)	3	2	7	11*	-3	3
O=C(Nc1ccccc1N1CCOCC1)C1=NN(c2c(F)c(F)cc(F)c2F)C(=O)CC1	11	13	2	-10	.	.
COC(=O)[C@]12C[C@H](CC(=O)N3CCCC3)C(=O)N(CCc3ccc(OC)c(OC)c3)C1=C[C@H](C1CCCC1)O[C@@H]2C	.	.	-1	0	.	.
